From PubChem BioAssay AID652154 (Broad Institute, 2013)
Screen size: about 360,000 compounds; about 4,200 (1.2%) were called active. The entries come from a sample that favours actives as a whole. A number with no mark means an inactive call.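 How the source made its calls: active means mean replicate inhibition at least 60% with every replicate also reaching 60%; inconclusive means only one of the two criteria is met; inactive means mean below 60% and not all replicates reaching 60%.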

test: PAX8 transcriptional activity inhibition in RMG-I – RMG-I cells, luciferase, single concentration, primary screen (AID 652154); conditions: RMG-I TPO-luciferase reporter, SteadyGlo, 24 h; at 12.6 µM; hits give high values;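 further: luciferase light reporting Pax8 driven TPO promoter activity; plate controls were median of neutral control wells for no effect and mitoxantrone controls for full effect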

| SMILES | inhibition |
| --- | --- |
| CN(c1ccccc1)S(=O)(=O)c1cc(C(=O)OCC(=O)N2CCN(C(=O)c3ccco3)CC2)ccc1Cl | 80.9% (active) |
| Cc1ccc(S(=O)(=O)Nc2ccc3c(c2)C(=O)N([C@@H](C)CO)C[C@@H](C)[C@@H](CN(C)Cc2ccc(C(F)(F)F)cc2)OCCCC[C@@H](C)O3)cc1 | 105% (active) |
| CCS(=O)(=O)Nc1ccc2c(c1)C(=O)N(C)[C@@H]1CC[C@@H](CC(=O)NC)O[C@H]1CO2 | -18% |
| Cn1cnc(CCNC(=O)C[C@H]2CC[C@H]3[C@@H](COC[C@@H](O)CN3C(=O)Nc3ccc(C(F)(F)F)cc3)O2)c1 | -9.72% |
| Cn1ccc(=Nc2ccc(NC(=O)c3ccc(N=c4ccn(C)c5ccc([N+](=O)[O-])cc45)cc3)cc2)cc1 | 79.6% (active) |
| O=C(Nc1ccc2c(c1)OCO2)N[C@@H]1CC[C@H](CC(=O)N2CCN(c3ccccc3)CC2)O[C@@H]1CO | -5.75% |
| C[C@H]1CN([C@@H](C)CO)S(=O)(=O)c2ccc(C#Cc3ccncc3)cc2O[C@@H]1CN(C)C(=O)Nc1ccc2c(c1)OCO2 | 101% (active) |
| C[C@@H]1CN([C@H](C)CO)S(=O)(=O)c2ccc(C#CC3CCCC3)cc2O[C@@H]1CN(C)C(=O)Cc1ccncc1 | 90.6% (active) |
| Cn1c(=O)c2c(-c3cccc(Br)c3)c(C#N)c(N)nc2n(C)c1=O | 4.92% |
| C[C@@H]1CN([C@@H](C)CO)C(=O)c2cccc(NS(=O)(=O)c3cn(C)cn3)c2O[C@@H]1CN(C)Cc1ccc(Cl)c(Cl)c1 | -5.72% |
| C[C@H]1CN([C@@H](C)CO)C(=O)Cc2cc(NC(=O)Nc3ccc(F)cc3)ccc2O[C@H]1CN(C)C(=O)Nc1ccc(C(F)(F)F)cc1 | 59.7% |
| COc1ccc(N(C)C(=O)CCS(=O)(=O)c2cccc3nsnc23)cc1 | 1.7% |
| CN1C[C@@H]2[C@H](c3ccccc31)[C@H](CO)N2C(=O)Nc1ccc(F)cc1 | -2.1% |
| COc1ccc2c3c([nH]c2c1)[C@H](CO)N(C(=O)C1CCCCC1)CC31CCN(C(=O)c2ccncc2)CC1 | 3.94% |
| CC(C)Cc1nnc(NC(=O)CCc2ccccc2)s1 | -22.6% |
| C[C@H](CO)N1C[C@H](C)[C@@H](CN(C)C)OCCCC[C@H](C)Oc2ccc(NC(=O)C3CCCCC3)cc2C1=O | -11.4% |
| C[C@@H]1CN([C@@H](C)CO)C(=O)Cc2cc(NC(=O)CCCN(C)C)ccc2O[C@@H]1CN(C)Cc1ccc(-c2ccccc2)cc1 | 10.4% |
| CCOC(=O)c1ccc(NC(=O)c2nc[nH]c2C(=O)N[C@@H](CCCCNC(=O)OC(C)(C)C)C(=O)OC(C)(C)C)cc1 | 11.1% |
| CCCC#Cc1ccc([C@H]2[C@H](CO)N3CCCCN(S(=O)(=O)CC)C[C@@H]23)cc1 | -26.1% |
| COc1ccc(S(=O)(=O)N(C)C[C@H]2OCCCC[C@@H](C)Oc3ccc(NS(=O)(=O)c4ccc(C)cc4)cc3C(=O)N([C@@H](C)CO)C[C@@H]2C)cc1 | 36.3% |
| COc1cccc(-c2ccc([C@@H]3[C@@H](CO)N(C(=O)c4ccccn4)[C@H]3C#N)cc2)c1 | -77.2% |
| O=S(=O)(NC1CCCCC1N1CCN(c2ccccc2F)CC1)c1ccccc1 (centres undefined) | 101% (active) |
| C[C@@H]1CCCCO[C@H](CN(C)S(=O)(=O)c2ccc(F)cc2)[C@H](C)CN([C@@H](C)CO)C(=O)c2cc(NS(=O)(=O)c3ccccc3)ccc2O1 | 3.05% |
| COc1cc(OC)cc(C(=O)NCCSCc2ccco2)c1 | 3.2% |
| CN(C)C(=O)c1cccc(-c2cnc3c(NC=O)cc(-c4ccc(F)cc4)cn23)c1 | 33.9% |

| SMILES | inhibition |
| --- | --- |
| Cc1noc(/C=C/N(C)C)c1S(=O)(=O)N1CCCC(C(=O)NCc2ccco2)C1 (centres undefined) | 38.6% |
| O=C(Nc1cccc(F)c1)N[C@@H]1CC[C@@H](CCn2cc(Cc3ccccc3)nn2)O[C@@H]1CO | 3.01% |
| O=C(C[C@@H]1C[C@@H]2c3cc(NS(=O)(=O)c4ccc(F)cc4)ccc3O[C@@H]2[C@H](CO)O1)N1CCCCC1 | 9.01% |
| COc1ccccc1C#Cc1ccc([C@@H]2[C@H](CO)N3CCCCN(C(=O)C4CCCC4)C[C@@H]23)cc1 | -8.82% |
| COc1ccc(S(=O)(=O)Nc2ccc3c(c2)C(=O)N([C@@H](C)CO)C[C@@H](C)[C@H](CN(C)C(=O)CCC(F)(F)F)OCCCC[C@H](C)O3)cc1 | 6.54% |
| CCOc1ccccc1NC(=O)Cn1nnc(C(=O)NCc2cccs2)c1N | 68.5% (active) |
| Cc1cccc(NC(=O)c2nc(S(=O)(=O)Cc3ccccc3)ncc2Cl)c1 | 64.5% (active) |
| Cc1ccccc1S(=O)(=O)N1CC(=O)N2[C@H](CO)[C@H](c3ccc(C#CC4CC4)cc3)[C@@H]2C1 | -7.36% |
| Cc1cc(C)n2nc(SCC(N)=O)nc2n1 | -3.44% |
| C[C@@H]1CN([C@@H](C)CO)S(=O)(=O)c2ccc(/C=C/c3ccccc3)cc2O[C@H]1CN(C)Cc1cccnc1 | 68.6% (active) |
| COc1ccc(NC(=O)N(C)C[C@H]2Oc3ccc(NC(=O)Cc4cn(C)c5ccccc45)cc3CC(=O)N([C@@H](C)CO)C[C@H]2C)cc1 | 16.5% |
| COc1cccc(-n2c(=S)[nH]c3c(oc4ccccc43)c2=O)c1 | 3.59% |
| COc1cccc(CNC(=O)c2nnn(CC(=O)Nc3cc(C)ccc3C)c2N)c1 | 5.68% |
| N#C[C@@H]1[C@@H](c2ccc(C3=CCCC3)cc2)[C@@H](CO)N1C(=O)C1CCCC1 | 3.84% |
| O=C(Nc1ccc(F)cc1)N1CCCCN2[C@H](CO)[C@H](c3ccc(C#Cc4ccccc4)cc3)[C@H]2C1 | 38% |
| C[C@H]1CCCCO[C@@H](CN(C)S(=O)(=O)c2cccs2)[C@@H](C)CN([C@@H](C)CO)C(=O)c2cc(NS(=O)(=O)c3ccc(Cl)cc3)ccc2O1 | 78.6% (active) |
| C[C@H](CO)N1C[C@H](C)[C@H](CN(C)CC2CC2)Oc2cc(-c3ccc(F)cc3)ccc2S1(=O)=O | -2.31% |
| COC(=O)[C@@]1(Cc2ccc(F)cc2)[C@H]2c3cc(C(=O)N(C)C)n(CCc4c[nH]c5ccc(OC)cc45)c3C[C@H]2CN1C(=O)c1ccccc1 | -3.55% |
| O=C(C[C@H]1C[C@H]2c3cc(NC(=O)C4CCC4)ccc3O[C@H]2[C@@H](CO)O1)NCc1ccc(Cl)cc1 | -5.09% |
| Cc1cccc(NC(=O)CCN2CC(C)CC(C)C2)c1 (centres undefined) | 2.21% |
| Cc1ccc(NC(=O)O/N=C/c2cccc([N+](=O)[O-])c2)cc1 | -64.7% |
| C[C@H](CO)N1C[C@H](C)[C@H](CN(C)Cc2ccc(C(F)(F)F)cc2)OCCCC[C@H](C)Oc2ccc(NS(=O)(=O)c3ccc(Cl)cc3)cc2C1=O | 19.1% |
| Cc1ccc(S(=O)(=O)CCC(=O)Nc2nnc(CC(C)C)s2)cc1 | 82.8% (active) |
| O=S(=O)(NCc1ccccn1)c1ccc(Br)s1 | -3.1% |
| C[C@@H]1CN([C@H](C)CO)C(=O)c2cccc(NC(=O)c3nc4ccccc4s3)c2O[C@@H]1CN(C)C | -13.2% |

| SMILES | inhibition |
| --- | --- |
| C[C@H]1CCCCO[C@@H](CN(C)Cc2ccc3c(c2)OCO3)[C@@H](C)CN([C@@H](C)CO)C(=O)c2cc(NC(=O)c3ccccc3)ccc2O1 | 10.2% |
| COc1ccccc1N1CCN(/N=C\C(Br)=C\c2ccccc2)CC1 | 3.71% |
| Cc1ccc(-c2ccc3c(c2)O[C@H](CN(C)C(=O)CC2CC2)[C@@H](C)CN([C@H](C)CO)S3(=O)=O)cc1 | 11.8% |
| N/C(=N\OS(=O)(=O)c1cccc([N+](=O)[O-])c1)c1ccncc1 | 134% (active) |
| COc1cccc(C(=O)Nc2nnc(S(=O)(=O)N(C)c3ccccc3)s2)c1 | 2.52% |
| CO[C@@H]1CN(C)C(=O)c2cc(NS(C)(=O)=O)ccc2OC[C@H](C)N(C(=O)C2CC2)C[C@@H]1C | -16.6% |
| COc1ccc(C[C@@H]2CCc3cnnn3COC[C@H](c3ccccc3)NC2=O)cc1 | 1.19% |
| CC(C)NC(=O)N(C)C[C@H]1OCCCC[C@H](C)Oc2ccc(NS(=O)(=O)c3cccs3)cc2C(=O)N([C@H](C)CO)C[C@@H]1C | -10.4% |
| C[C@@H]1CCCCO[C@H](CN(C)Cc2ccc(Cl)c(Cl)c2)[C@@H](C)CN([C@@H](C)CO)C(=O)c2cc(NC(=O)Nc3ccccc3)ccc2O1 | 93.9% (active) |
| C[C@@H]1CN([C@@H](C)CO)C(=O)c2cc(NC(=O)Nc3cccc4ccccc34)ccc2O[C@@H](C)CCCCO[C@H]1CN(C)Cc1ccccc1 | -1.82% |
| N#Cc1cccc(-c2ccc([C@H]3[C@@H](CO)N4CCCCN(C(=O)Nc5ccccc5)C[C@H]34)cc2)c1 | -12.5% |
| Cn1c(CC(=O)NNC(=O)c2ccccc2F)nc2ccccc21 | 74.1% (active) |
| COc1ccc(S(=O)(=O)N2CCCCN3[C@H](C2)[C@H](c2ccc(C#CCC(C)C)cc2)[C@@H]3CO)cc1 | 18.7% |
| Cc1sc2ccccc2c1CNC[C@H]1O[C@@H](n2ccc(=O)[nH]c2=O)[C@H](O)[C@@H]1O | 3.61% |
| CS/C(=C\C(=O)c1ccco1)Nc1ccccc1Cl | 30.8% |
| COc1ccc(/C=C/C(=O)OCC(=O)NCc2cccs2)cc1OC | 72.7% (active) |
| CCCN1[C@H](C(=O)N2CCCCC2)[C@@H](CO)[C@@H]2Cn3c(ccc(-c4ccccc4F)c3=O)[C@@H]21 | -10.5% |
| NS(=O)(=O)c1ccc(CCNC(=O)CN2C(=O)c3ccccc3S2(=O)=O)cc1 | 0.854% |
| CC(=O)Nc1ccc(C=CC(=O)c2ccc([N+](=O)[O-])cc2)cc1 | 15.2% |
| Cn1c(CCN2CCN(c3ccccn3)CC2)nc2cc(NS(=O)(=O)c3ccc(F)cc3)ccc21 | 50.3% |
| CO[C@@H]1CN(C)C(=O)c2cc(NC(=O)C3CC3)ccc2OC[C@H](C)N(CC2CC2)C[C@H]1C | 7.02% |
| O=C(C[C@@H]1CC[C@@H]2[C@H](COC[C@H](O)CN2C(=O)c2ccncc2)O1)NCc1cc(F)cc(F)c1 | -12.3% |
| CCOc1c(Nc2cccc(Cl)c2)c(=O)c1=O | -11.1% |
| COc1ccc(N2CCN(C3CCCCC3NS(=O)(=O)c3ccccc3)CC2)cc1 (centres undefined) | 19.3% |
